The full list was thinned out, with hits kept by preference.
ID4 SMM = ID4 (human) binding. P47928. small molecule microarray, Flag-ID4 binding, fluorescence F/B. calls only. 1.2% of 31,000 active; call rule not given here;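 further: a binder raises fluorescence above local background on the spot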
Target sequence (P47928 whole entry, looked up): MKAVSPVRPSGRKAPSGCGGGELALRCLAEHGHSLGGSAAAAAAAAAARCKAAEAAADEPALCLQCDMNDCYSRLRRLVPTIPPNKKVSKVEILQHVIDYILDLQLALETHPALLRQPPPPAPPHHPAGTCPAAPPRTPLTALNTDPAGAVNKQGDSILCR
Each line names hits and unclear results; the compound was inactive in the other large screens.

Cc1ccc(S(=O)(=O)N[C@@H]2CCCN(Cc3ccc(OCCO)cc3)C2)cc1	ID4 SMM active
Cc1ccc(NC(=O)CSc2nnnn2-c2ccc(Cl)c(C(=O)O)c2)cc1C	ID4 SMM active
O=[N+]([O-])c1ccc2nc(CSc3ncnc4ccccc34)[nH]c2c1	none
COc1ccc(-c2nnc(SCC(=O)c3ccc(Cl)cc3)n2-c2ccc(C)cc2)cc1OC	none
Cc1c(NC(=S)NCc2ccccn2)c(=O)n(-c2ccccc2)n1C	none
CC(C)[C@@H]1NC(=O)[C@H](Cc2ccccc2)NC(=O)[C@@H](CC(=O)O)NC(=O)CNC(=O)[C@H](CCCN=C(N)N)NC1=O	none
COc1cccc(-c2cnc3c(c2)C(=O)N([C@H](C)CO)C[C@@H](C)[C@H](CN(C)Cc2cccnc2)O3)c1	ID4 SMM active
COc1ccc(NC(=O)NCc2cccnc2)cc1OC	none
CNC[C@H]1Oc2ccc(NS(=O)(=O)c3ccccc3)cc2C(=O)N([C@@H](C)CO)C[C@H]1C	none
COc1ccc(-c2nn3c(Cn4cnc5ccccc54)nnc3s2)cc1OC	none
O=C(Nc1ccc(Cl)cc1Cl)NC(Cc1ccc(O)cc1)C(=O)O (stereo unspecified)	ID4 SMM active
Cc1cc(=O)[nH]c(SCC(=O)Nc2ccc([N+](=O)[O-])cc2)n1	none
Cc1cc(C)nc(NS(=O)(=O)c2ccc(NC(=O)c3ccc(-c4ccccc4)cc3)cc2)n1	none
Cc1cc(C)nc(NS(=O)(=O)c2ccc(NC(=O)c3ccc(C(=O)c4ccccc4)cc3)cc2)n1	ID4 SMM active
O=S(=O)(c1cccc2cccnc12)N1CCN(Cc2ccc(OCCO)cc2)CC1	ID4 SMM active
COC(=O)c1c2oc(c1C(=O)OC)C(=O)N(C)Cc1cn(nn1)C[C@@H](C)NC(=O)N[C@H](CO)CC2	none
COc1ccc2nc(NC3=NC(c4ccccc4)CC(=O)N3)nc(C)c2c1 (stereo unspecified)	ID4 SMM active
COc1ccc(CN2C(=O)C(O)(CC(=O)c3ccc(C)s3)c3ccccc32)cc1OC (stereo unspecified)	none
C=CCn1c(SCc2csc(C)n2)nc2sc(C)c(C)c2c1=O	none
CCCn1c2ccccc2c2nnc(SCC(=O)O)nc21	none
C[C@@H]1CN([C@H](C)CO)C(=O)c2cccc(NC(=O)c3cnccn3)c2O[C@@H]1CN(C)C(=O)Nc1ccccc1	none
C[C@H](CO)N1C[C@H](C)[C@H](CN(C)C(=O)C2CCCCC2)OCCCC[C@H](C)Oc2ccc(NC(=O)c3ccncc3)cc2C1=O	none
C[C@@H]1CN([C@@H](C)CO)S(=O)(=O)c2ccc(C3=CCCC3)cc2O[C@H]1CN(C)C(=O)Nc1ccc2c(c1)OCO2	ID4 SMM active
COc1ccccc1/C=C/C(=O)N1CCCC(c2ccccc2)C1 (stereo unspecified)	none
Cc1nn2c(CN(C(=O)c3cccs3)c3ccccc3)nnc2c2ccccc12	none
C[C@@H]1CN([C@@H](C)CO)C(=O)c2cccc(NC(=O)c3cnccn3)c2O[C@@H]1CN(C)C(=O)Nc1ccccc1	none
O=S(=O)(N[C@@H]1CCCN(Cc2ccc(OCCO)cc2)C1)c1ccccc1	none
O=C(CSc1nc(O)cc(=O)[nH]1)Nc1ccc(Br)cc1	none
Cc1ccccc1NC(=O)CC(C(=O)O)N1CCOCC1 (stereo unspecified)	none
O=C(CN1C(=O)c2ccccc2S1(=O)=O)Nc1ccccc1-c1ccccc1	none
CNC[C@@H]1Oc2ccc(NS(=O)(=O)c3ccccc3)cc2CC(=O)N([C@@H](C)CO)C[C@@H]1C	none
COC(=O)C(Cc1ccccc1)NC(=O)c1ccccc1 (stereo unspecified)	none
COCCOC(=O)N1C(=O)[C@@]2(c3cc(C#CCNC(N)=O)ccc31)[C@H](c1ccccc1OCCO)N1[C@H](c3ccccc3)[C@H](c3ccccc3)OC(=O)[C@H]1[C@@H]2C(N)=O	none
COc1cccc(-c2cnc3c(c2)C(=O)N([C@H](C)CO)C[C@@H](C)[C@@H](CN(C)Cc2cccnc2)O3)c1	none
O=C(NCc1nc2ccccc2[nH]1)C1=C[C@@H](C2CC2)C[C@@H](OCc2ccc(CO)cc2)O1	none
CC(=O)c1cccc(NC(=O)C(C)NS(=O)(=O)c2ccc(C)cc2)c1 (stereo unspecified)	none
COc1ccc(-c2cc(C)nc(SCC(=O)Nc3cccc(Cl)c3Cl)n2)cc1	ID4 SMM active
COc1ccc(C(=O)NCCc2c[nH]c3ccccc23)cc1[N+](=O)[O-]	none
COc1cccc(OCC(=O)Nc2ccc(-c3nc4ccccc4[nH]3)cc2)c1	ID4 SMM active
CCC1C/C(=C\c2sccc2C)C(=O)/C(=C/c2sccc2C)C1 (stereo unspecified)	none
COc1ccccc1OCC(=O)Nc1ccc(-c2nc3ccc(C)cc3[nH]2)cc1	none
O=C(CSc1nnc(-c2ccc(Cl)cc2)o1)N1c2ccccc2Sc2ccccc21	none
Cc1ccn2cc(-c3cccc(NS(=O)(=O)c4cccc([N+](=O)[O-])c4)c3)nc2c1	none
CNC[C@@H]1Oc2ccc(NS(C)(=O)=O)cc2CC(=O)N([C@@H](C)CO)C[C@H]1C	none
CSc1ccccc1NC(=O)C(C)n1nc([N+](=O)[O-])c(Br)c1C (stereo unspecified)	none
CC(=O)c1ccc(NC(=O)CSc2nc(C)c(C)c(=O)[nH]2)cc1	none
COc1ccc(NC(=O)Nc2cccc3c2O[C@H](CN(C)S(=O)(=O)c2ccc(Cl)cc2)[C@H](C)CN([C@H](C)CO)C3=O)cc1	none
COc1ccc(-c2nnc(SCC(=O)Nc3c(F)cc(F)cc3Br)n2C)cc1	none
Cc1cc(C)c2c(=O)[nH]c(SCC(=O)N3CCOCC3)nc2n1	ID4 SMM active
C[C@@H]1CN([C@H](C)CO)C(=O)c2cc(NS(C)(=O)=O)ccc2O[C@H]1CN(C)C	none
Cc1cccc(NC(=O)c2cc(NC(=O)CCC(=O)O)ccc2N2CCOCC2)c1	ID4 SMM active
O=C(O)C[C@H]1C[C@@H]2c3cc(NC(=O)CC4CC4)ccc3O[C@@H]2[C@@H](CO)O1	none
O=C(O)c1ccc(CNC(=O)c2ccc(NC(=O)c3ccco3)cc2)cc1	none
C[C@@H]1CN([C@H](C)CO)C(=O)Cc2cc(NC(=O)Cc3ccccc3)ccc2O[C@H]1CN(C)C(=O)Nc1ccc2c(c1)OCO2	none
C[C@@H]1CN([C@@H](C)CO)C(=O)c2cccc(NC(=O)c3nc4ccccc4s3)c2O[C@H]1CN(C)C(=O)Nc1cccc2ccccc12	none
O=S(=O)(NC1CCN(Cc2ccc(OCCO)cc2)CC1)c1cc(Cl)ccc1Cl	none
COc1cc(OC)cc(C(=O)Nc2ccc(S(=O)(=O)Nc3nc(C)cc(C)n3)cc2)c1	none
CCn1c(SCC(=O)Nc2ccccc2)nc2ccc(I)cc2c1=O	none
O=S(=O)(c1cc(C(F)(F)F)ccc1Cl)N1CCN(Cc2ccc(OCCO)cc2)CC1	none
COc1ccc(-c2cnc3c(c2)C(=O)N([C@@H](C)CO)C[C@@H](C)[C@@H](CN(C)Cc2ccccn2)O3)cc1	none
CNC[C@@H]1Oc2ccc(NS(=O)(=O)c3ccccc3)cc2CC(=O)N([C@@H](C)CO)C[C@H]1C	ID4 SMM active
Cc1ccc(NC(=O)CSc2nnnn2-c2ccc(F)cc2)cc1C	none

Screening data as filed in PubChem BioAssay.
